Rows were chosen to be rich in hits. Some 0.43% of all compounds tested hit in one or more screens of this group.
GAA glycogen – qHTS Assay for Inhibitors and Activators of Human alpha-Glucosidase Cleavage of Glycogen; Lysosomal alpha-glucosidase (Homo sapiens), P10253; recombinant GAA, glycogen substrate, Amplex Red glucose oxidase fluorescence; Potency, µM (highest dose often 76.4 µM), without a hit: top-dose activity change, negative = inhibition, usual class: inhibitors; actives 0.38% (n = 300,000);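 note: potency is the fitted concentration of half-maximal effect; 0% = full enzyme reaction and -100% = no-enzyme basal signal; the screen sought inhibitors and activators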
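Recombinant enzyme (4 nM final) with compounds titrated up to 77 uM and bovine liver glycogen (30 ug) in citrate pH 5.0, 0.01% Tween-20, 37 C 40 min. Released glucose detected by Amplex Red/glucose oxidase (Ex 573/Em 610); AC50 from Hill fits.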
aGlu spleen mod – qHTS Assay for Inhibitors and Activators of Human alpha-Glucosidase From Spleen Homogenate | human spleen homogenate, 4-MU-alpha-glucoside fluorescence | actives 0.006% (n = 240,000) | Lysosomal alpha-glucosidase (Homo sapiens), P10253 | AID 2112, 2009 | Potency, µM (titrated, usually from 79.9 µM), without a hit: at the top dose activity change, negative = inhibition, actives largely listed as inhibitors;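 note: potency is the fitted concentration of half-maximal effect; 0% = enzyme with vehicle and -100% = no enzyme basal signal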
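Compounds were titrated against alpha-glucosidase in spleen homogenate at pH 5.0, with 1 mM 4-methylumbelliferyl substrate for 40 min at 37 C. Reactions were quenched with pH 10 NaOH/glycine and fluorescence measured.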
aGal spleen mod – qHTS Assay for Inhibitors and Activators of Human alpha-Galactosidase From Spleen Homogenate; Alpha-galactosidase A (Homo sapiens), P06280; human spleen homogenate, 4MU-alpha-Gal fluorescence, 40 min; Potency, µM (doses to about 80 µM), without a hit: top-dose activity change, negative = inhibition, usual class: inhibitors; actives 0.008% (n = 240,000); AID 2107, 2009;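 note: potency is the fitted concentration of half-maximal effect; 0% = enzyme with vehicle and -100% = no enzyme basal signal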
Target sequence (P06280 32-429 limits assumed): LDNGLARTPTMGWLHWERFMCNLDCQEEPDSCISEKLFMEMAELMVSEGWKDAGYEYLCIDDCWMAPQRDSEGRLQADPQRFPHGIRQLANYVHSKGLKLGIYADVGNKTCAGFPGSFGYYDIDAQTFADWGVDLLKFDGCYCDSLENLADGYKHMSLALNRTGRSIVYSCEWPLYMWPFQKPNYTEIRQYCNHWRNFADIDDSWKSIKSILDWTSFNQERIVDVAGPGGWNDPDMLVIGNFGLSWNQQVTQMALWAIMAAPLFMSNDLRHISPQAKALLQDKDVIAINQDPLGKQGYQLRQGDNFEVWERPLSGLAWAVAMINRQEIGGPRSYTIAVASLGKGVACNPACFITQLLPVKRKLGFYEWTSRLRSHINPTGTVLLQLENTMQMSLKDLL
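Human spleen homogenate (1 ug) as enzyme source, 4-methylumbelliferyl-alpha-D-galactopyranoside 1 mM final, citrate/phosphate pH 5.0 with 0.01% Tween-20. Compounds 40 min at 37C, NaOH/glycine stop; fluorescence Ex 365/Em 440, Hill-fit AC50.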
N370S GC mod – qHTS Assay for Inhibitors and Activators of N370S glucocerebrosidase as a Potential Chaperone Treatment of Gaucher Disease; Lysosomal acid glucosylceramidase (Homo sapiens), P04062; actives 0.092% (n = 330,000); Potency, µM (series often up to 59.4 µM), without a hit: top-dose activity change, negative = inhibition, usual class: inhibitors; N370S GC spleen homogenate, 4MU-glucoside fluorescence;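 note: potency is the fitted concentration of half-maximal effect; 0% = full enzyme activity and -100% = no enzyme basal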
GLA inh pH 4.5 – qHTS Assay for Inhibitors of Human alpha-Galactosidase at pH 4.5 | AID 1467, 2008 | 230,000 tested, under 10 active | Alpha-galactosidase A (Homo sapiens), P06280 | activity change, negative = inhibition, % at 105 µM | purified enzyme, 4-MU-alpha-Gal fluorescence, pH 4.5;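 note: 0% = full activity with enzyme and -100% = basal without enzyme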
GAA inhib – qHTS Assay for Inhibitors of Human alpha-Glucosidase as a Potential Chaperone Treatment of Pompe Disease; AID 1466, 2008; purified human GAA, 4-MU-alpha-glucoside fluorescence; Lysosomal alpha-glucosidase (Homo sapiens), P10253; actives 0.005% (n = 200,000); Potency, µM (titrated, usually from 76.9 µM), for inactives: top-dose activity change, negative = inhibition, usual class: inhibitors;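 note: potency is the fitted concentration of half-maximal effect; plate controls were uninhibited enzyme wells for no effect and no-enzyme background for full effect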
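Human enzyme at 4 nM with 400 uM 4-methylumbelliferyl-alpha-D-pyranoside, citrate/phosphate buffer pH 5.0, 0.005% Tween-20, 20 min at room temperature. Compounds up to 77 uM. 4-MU fluorescence (Ex 365/Em 440) read after NaOH/glycine stop; AC50 from Hill fit.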
* = called active by the depositor; ? = inconclusive; . = no result given; ! = not active in a repeat; [ ] = dose if it differs, or a comment. Calls come from the whole dose curve; as a rule, active = well fitted curve in the direction sought with a large enough effect; inconclusive = small, poorly fitted or top-dose-only effect, or another doubt; inactive = no such curve, though single readings can be large; an effect the other way counts as inactive or inconclusive.

SMILES	GAA glycogen	aGlu spleen mod	aGal spleen mod	N370S GC mod	GLA inh pH 4.5	GAA inhib
Nc1ccccc1Nc1cc(-c2ccccc2)[nH]n1	7.9µM*	9%	9%	-1%	-5	1%
CCOC(=O)N1CCN(C(=O)C(=O)c2cn(CC(=O)N3CCCCCC3)c3ccccc23)CC1	.	.	.	-18%	.	.
O=C(CNC(=O)C12CC3CC(CC(C3)C1)C2)N1CCN(S(=O)(=O)/C=C/c2ccccc2)CC1	-1%	-3%	3%	11%	-5	?
Cn1cnc2nc(NCCO)nc(NCc3ccccc3)c21	.	4%	14%	-1%	.	.
CC(=O)NCCCC[C@H](NC(=O)OC(C)(C)C)C(=O)Nc1ccc2c(C(F)(F)F)cc(=O)oc2c1	.	8%	26%	12%	.	.
C/C(=N\NC(=O)Cn1nc(C)c([N+](=O)[O-])c1C)c1ccc(Cl)s1	4%	-5%	-8%	22%	1	.
Cc1ccc2nc(-c3ccc(C)o3)c(Nc3ccc4c(c3)OCCO4)n2c1	6.3µM*	.	.	.	.	.
COc1cc(-c2cc(=O)c3c(O)c(OC)c(OC)c(O)c3o2)ccc1O	22µM*	-25%	-1%	-13%	-1	.
CC(C)CN1CCc2nc(-c3ccccc3)c3c(c2CC1)COC(C)C3 (centres undefined)	.	-3%[17.4 µM]	8%[17.5 µM]	-11%[12.8 µM]	.	.
Cc1cccc(C)c1Nc1c(-c2ccsc2)nc2cccc(C)n12	-19%[76.3 µM]	.	.	.	.	.
CC(=O)Nc1ccc(S(=O)(=O)Nc2ccc([N+](=O)[O-])cc2)cc1	.	12%	13%	16µM*	-7	.
COc1ccco1	.	3%	-9%	-2%	.	.
O=C(Nc1ccc(N2CCOCC2)cc1)NC1CCCCC1	?	-3%	-10%	3%	0	1%
Oc1ccccc1OCc1nc2ccccc2s1	-30%	0%	0%	-10%	-2	-9%
Cc1[nH][nH]c(=O)c1C(c1ccc(-c2ccc(F)cc2)o1)c1c(C)[nH][nH]c1=O	?	12%	6%	-16%	-6	5%
COc1ccc(Cl)cc1NC(=S)N(CCCN1CCOCC1)Cc1cn(C)c2ccccc12	-20%	4%	-1%	6.3µM*	-9	-8%
O=C(c1ccccc1)N1CCN(c2ccc(NCc3ccc4c(c3)OCO4)cc2)CC1	28µM*	-1%	-2%	-2%	-3	-4%
COc1c(O)cc2c(=O)oc3c(OC)c(O)cc4c(=O)oc1c2c34	.	-2%	7%	-3%	-1	.
CC(=O)/C=C(\C)Nc1ccccc1O	25µM*	-12%	-3%	-21%	-1	.
CCOC(=O)Cn1cnc2c(nnn2-c2ccc(F)cc2)c1=O	50µM*	.	.	-2%	.	.
CC#CCN1c2ccccc2[C@]23C[C@@H](C(=O)OC)N(C(=O)COCc4ccccc4)C2=NC(C(=O)OC)=C(C(=O)OC)[C@H]13	.	-8%[17.4 µM]	2%[17.5 µM]	1%[12.8 µM]	3	.
Cc1ccc(NC(=O)Nc2sc(=S)n(C)c2C)cc1	25µM*	-7%	-6%	-14%	5	0%
CC(=O)N=c1sc2ccccc2n1C	6%	1%	1%	6%	-6	-10%
C/C(CC(=O)Nc1ccc(Cl)c(Cl)c1)=N\NC(N)=S	7.9µM*	-10%	4%	4%	1	-12%
COc1ccc(C(c2c(NC(C)=O)sc3c2CCCC3)N2CCN(CCO)CC2)cc1OC (centres undefined)	-1%	2%	-4%	14µM*	1	5%
SMILES	GAA glycogen	aGlu spleen mod	aGal spleen mod	N370S GC mod	GLA inh pH 4.5	GAA inhib
Cc1ccc(NC(=S)NNC(=O)c2nn(C)cc2Cl)cc1	14µM*	2%	1%	9%	1	5%
CCCCCn1c(CN2CCN(c3cccc(Cl)c3)CC2)nc2c1c(=O)n(C)c(=O)n2C	-11%	-1%	5%	-5%	-8	?
CC[C@H](C)[C@H](NC(=O)[C@@H](NC(=O)[C@@H](CC(=O)NO)Cc1ccccc1)[C@@H](C)CC)C(=O)O	.	-1%	4%	-2%	.	.
CCOC(=O)NC1(Nc2ccc(Cl)cn2)Oc2ccccc2O1	22µM*	-3%	2%	-2%	-3	3%
C[C@@H]1/C=C\CC(=O)OC[C@H](C)C(=O)N[C@@H](Cc2ccccc2)C(=O)OC1	.	3%[17.4 µM]	-14%[17.5 µM]	4%[12.8 µM]	.	.
COc1ccc(N2C(=O)C(Cl)=C(Nc3c(C)n(C)n(-c4ccccc4)c3=O)C2=O)cc1	25µM*	2%	-2%	-2%	-14	6%
CC1CCC(NC(=O)Nc2cccs2)CC1 (centres undefined)	16µM*	-7%	0%	2%	1	-8%
O=C(COc1ccccc1C(=O)N/N=C\c1ccc(O)c(O)c1)N/N=C/c1ccc(O)c(O)c1	3.1µM*	-21%	-8%	-3%[12.8 µM]	-5	-6%
COc1cc(/C=N\NC(=O)c2c(C)nc3cc(C)ccn23)ccc1O	11µM*	?	-22%	?	0	-4%
Nc1ccc(Nc2ccccc2)c(Cl)c1	35µM*	-5%	-3%	-23%	-3	0%
COc1cc(Cn2c(-c3ccc(O)c(OC)c3)nc3ccccc32)ccc1O	28µM*	4%	7%	-8%	1	.
O=C(CSc1n[nH]c(=O)n1Cc1ccco1)Nc1ccccc1Cl	9%	-4%	2%	19%	11	.
Cc1ccccc1S(=O)(=O)NNC(=O)C(=O)NNc1ccccn1	3.5µM*	4%	-2%	4%	-2	-2%
C(=N\Nc1ccccn1)/c1c[nH]c2ccccc12	35µM*	0%	2%	-9%	-10	.
CC(=O)NNC(=O)c1cc2sccc2s1	-15%	1%	7%	10%	-14	?
N#C/C(=C/c1ccc(F)cc1)C(N)=S	35µM*	-5%	-3%	16%	-6	?
CCOC(=O)c1c(OCC)[nH]c2ccc(O)cc12	6.3µM*	-4%	4%	?	5	-4%
COc1cc(C(C(=O)NC(C)(C)C)N(C(=O)CNC(=O)c2cccs2)c2ccc(C(C)C)cc2)cc(OC)c1OC (centres undefined)	2%	-7%	-16%	12%	-2	-3%
COc1ccc(C2=Nn3c(nnc3-c3ccc(OC)cc3OC)SC2)cc1	.	-1%	3%	0%	.	.
CCCc1cc(=O)[nH]c(Nc2cccc(Cl)c2Cl)n1	-8%[76.3 µM]	.	.	.	.	.
Cc1[nH]c2ccccc2c1/C=N/Nc1ccccc1[N+](=O)[O-]	6.3µM*	2%	10%	10%	2	-3%

Screening data from PubChem BioAssay.
